Rows were chosen to be rich in hits. Some 2.7% of all compounds tested hit in one or more screens of this group.
Tau fibril ThT: tau fibrillization inhibition (ThT binding); P10636; recombinant tau K18 P301L, heparin-induced fibrillization, ThT fluorescence; Potency, µM (top dose mostly 57.4 µM), for the others: at the highest dose activity, negative = inhibition, usual class: inhibitors; actives 2.1% (n = 270,000); AID 1460; further: potency means the concentration at half of the fitted maximal effect; nearly all actives have a fitted effect of over 55% in size
Target sequence (P10636 561-689 P618L limits assumed): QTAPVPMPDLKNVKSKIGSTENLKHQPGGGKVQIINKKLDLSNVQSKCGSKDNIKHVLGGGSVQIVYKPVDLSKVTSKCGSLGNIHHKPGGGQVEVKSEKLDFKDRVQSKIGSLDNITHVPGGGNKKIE
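In this qHTS, human K18 P301L tau is incubated with compound and heparin for 6 hr at 37 C, and Thioflavin T fluorescence then reports fibril load.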
Tau fibril FP: blocks human tau fibril formation measured by polarization | P10636 | K18 P301L tau heparin fibrillization, Alexa594 FP, 6 h | Potency, µM (titrated, usually from 57.7 µM), without a hit: at the highest dose activity, negative = inhibition, usual class: inhibitors | actives 0.39% (n = 280,000) | AID 1468; further: potency means the concentration at half of the fitted maximal effect; nearly all actives have a fitted effect of over 55% in size
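K18 P301L tau (15 uM unlabeled/0.24 uM Alexa 594-labeled, final) + compound + heparin 20 uM final; 100 mM NaOAc pH 7; 6 hr 37 C; ThT 30 uM final added, 1 hr RT; FP ex 555/em 632 nm.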
FBPA coupling cs: coupling enzyme interference in Giardia aldolase counter-screen; coupling enzyme system counterscreen, AmpLite Red fluorescence; activity change, negative = inhibition, % at 58.2 µM, hits read low; actives 0.67% (n = 290,000); in the data active means activity change below about -30%
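Coupling enzymes only (glyceraldehyde-3-phosphate) + compound, at 57.5 uM final, 10 min RT; add substrate/coupling/AmpLite Red mix, 20 min RT; fluorescence ex 525/em 598 nm. Actives flag coupling-system interference.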
Tau fluor cs: counter-screen for tau fibril formation inhibitors; actives 0.93% (n = 280,000); tau K18 P301L (four-repeat tau fragment) Alexa594 fluorescence, heparin fibrillization; Potency, µM (series often up to 57.7 µM), for inactives: at the top dose activity change, negative = decrease; further: potency means the concentration at half of the fitted maximal effect; nearly all actives have a fitted effect of over 55% in size
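Human K18 P301L tau (15 uM unlabeled plus 0.24 uM Alexa 594-labeled, final) in 100 mM sodium acetate pH 7 was mixed with compound and 20 uM heparin and incubated 6 hr at 37 C.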
Active calls of the source: *; u = inconclusive; x = no result given; ! = not active in a repeat; [ ] = dose if it differs, or a comment. Unless noted, the call rests on the fitted dose curve; in most records, active means well fitted curve in the direction sought with a large enough effect; inconclusive means small, poorly fitted or top-dose-only effect, or another doubt; inactive means no such curve, though single readings can be large; an effect the other way counts as inactive or inconclusive. On the % scale 0 is the no-effect control and ±100 the full control effect.

SMILES	Tau fibril ThT	Tau fibril FP	FBPA coupling cs	Tau fluor cs
Cc1cccc(NC(=O)c2sc(-n3nc(C)c(CCC(C)C)c3C)nc2C)c1	u	-0.2%	x	-12.1%
CCOC(=O)c1c2c(c(=S)n(-c3ccccc3)c1N)CCC2	25.1µM*	u	-19.4	u
CSc1nn(Cc2ccc(Br)cc2)c(N(C(C)=O)C(C)=O)c1S(=O)(=O)c1ccccc1	u	u	x	-13.1%
C/C(CC(=O)N1CCCC1)=N\NC(=O)c1cc2ccccc2cc1O	12.6µM*	-15.3%	-64.7*	u
O=C(O)Cc1coc2ccc3ccccc3c12	6.6%	4.6%	0.3	8.8%
O=C(O)c1cc(-c2ccc(/C=C3/SC(=S)N(Cc4ccccc4)C3=O)o2)ccc1Cl	10µM*	-6.2%	-1.7	1.9%
COc1cccc(CNS(=O)(=O)c2ccc(N3CCCCS3(=O)=O)cc2)c1	9.0%	-8.4%	x	-4.4%
Cc1ccc(C2=CC(c3ccccc3F)n3c(nc4ccccc43)N2)cc1C (configuration not stated)	u	1.5%	x	-12.7%
Cc1ccc(C(=O)Nc2nc(=O)n(C)s2)cc1	5.6%	-5.5%	-12.3	-2.0%
CN1/C(=C\C=C2/SC(=S)N(CC(=O)O)C2=O)C(C)(C)c2ccccc21	3.98µM*	-10.6%	-13.4	u
Cc1cc(=O)cc(C)n1-c1ccccc1N	x	x	2.0	x
COc1ccc(-n2nc(C(=O)Nc3ccccn3)c3c4ccccc4n(C)c3c2=O)cc1	9.9%	0.5%	x	0.3%
CCOc1ccc(CNC(=O)c2cc3c(=O)n(Cc4cccs4)ccc3nc2C)cc1	-12.1%	0.8%	x	-5.6%
COC(=O)C(C(C)=O)C1=C/C(=N\S(=O)(=O)c2ccc(C)cc2)c2ccccc2C1=O (configuration not stated)	31.6µM*	u	-33.4*	u
O=C(O)C1CCC(NSc2ccccc2[N+](=O)[O-])CC1 (configuration not stated)	15.8µM*	17.8µM*	5.1	-18.6%
C/C(CC(=O)Nc1cccc(Cl)c1Cl)=N\NC(=O)c1ccccc1N	-15.6%	-3.6%	-3.2	-16.5%
CC(=O)[C@]1(O)Cc2c(O)c3c(c(O)c2[C@@H](O[C@H]2C[C@H](N)[C@H](O)[C@H](C)O2)C1)C(=O)c1ccccc1C3=O	3.55µM*	u	x	u
CC(=O)N1CCc2c(sc3nc(SCC(N)=O)n(-c4ccc(F)c(Cl)c4)c(=O)c23)C1	9.0%	-8.7%	x	-5.4%
Cc1c(-c2ccccc2)oc2cc(O)ccc2c1=O	-0.6%	-12.3%	6.5	-7.3%
O=C(Nc1nc2ccc(Cl)cc2s1)c1ccc(S(=O)(=O)N2CCCC2)cc1	-3.7%	-3.6%	x	-3.2%
COc1ccc(S(=O)(=O)Nc2ccc3c(c2)OCO3)cc1	-13.8%	u	-0.4	-17.7%
CCn1c(C)cc(/C=C2/SC(=S)NC2=O)c1C	12.6µM*	0.3%	3.1	-27.4%
CCCCOc1ccc(C(=O)N(Cc2ccc(C(C)C)cc2)C2CCS(=O)(=O)C2)cc1 (configuration not stated)	-9.9%	0.4%	x	-11.3%
Cc1cc(N2CCN(C)CC2)nc2ccc(NC(=O)c3ccc(Br)o3)cc12	u	9.2%	-2.7	u
CCn1cc2nc(SCC(=O)Nc3ccc(OC)cc3OC)n(Cc3ccc(OC)cc3)c(=O)c2n1	x	x	0.2	x
SMILES	Tau fibril ThT	Tau fibril FP	FBPA coupling cs	Tau fluor cs
O=C(Nc1ccc(OC(F)(F)F)cc1)c1ccc2nc[nH]c2c1	x	x	0.2	x
Cc1ccc(C(=O)NNC(=S)Nc2cccc(Cl)c2Cl)cc1[N+](=O)[O-]	25.1µM*	7.4%	6.1	u
COc1ccc(Nc2nc(-c3ccccc3F)nc3ccccc23)cc1OC	u	14.8%	-0.9	10µM*[quencher]
O=C(N/N=C/c1ccc(OCc2ccccc2)cc1)c1ccncc1	u	-12.8%	4.6	-19.1%
COC(=O)CCCC1=CC2=C(c3ccccc3)C(=O)C(C)(OC(=O)C3CCCC3)C(=O)C2=CN1CCN1CCOCC1 (configuration not stated)	-12.9%[11.5 µM]	-3.1%[11.6 µM]	-34.8*!	-5.6%[11.6 µM]
O=C(CN1CCCCC1)N1CCCc2ccccc21	-4.8%	1.7%	0.1	-5.8%
Cc1nn(C)c(C)c1N=Cc1c(O)ccc2ccccc12	u	-5.3%	-10.5	-3.8%
COc1ccc(CNC(=S)Nc2ccc3nc(N4CCN(C)CC4)cc(C)c3c2)cc1	u	u	1.5	u
COc1cc(/C=C2\SC(=S)N(NS(=O)(=O)c3ccccc3)C2=O)ccc1O	14.1µM*	4.7%	11.8	-4.8%
O=[N+]([O-])c1cc(S(=O)(=O)C(F)(F)F)ccc1Sc1nc2ccccc2[nH]1	25.1µM*	-14.2%	-0.1	12.6µM*[quencher]
CCC(=O)Nc1cccc(OCc2cc(=O)n3cc(C)ccc3n2)c1	-11.2%	7.9%	x	-2.5%
NC(=O)C1CCN(C(=S)c2ccc(-c3ccc(Br)cc3)o2)CC1	u	-8.3%	-32.8*	-11.1%
CC(Oc1ccccc1)C(=O)Nc1c(C(=O)Nc2cccc(F)c2)oc2ccccc12 (configuration not stated)	10.0%	10µM*	x	u
CCOC(=O)c1c(-c2ccccc2)csc1NC(=O)c1cc(-c2cccc(Cl)c2)on1	-16.4%	-17.2%	x	-7.3%
Cc1[nH]c2ccccc2c1C(O)c1ccncc1 (configuration not stated)	-3.0%	-8.6%	-0.3	1.5%
O=C(Oc1cccccc1=O)c1ccccc1	u	3.9%	1.9	-8.3%
Cc1cc(C)c2c(=O)cc(C(=O)Nc3ccc(S(=O)(=O)Nc4nc(C)cc(C)n4)cc3)oc2c1	-10.8%	-11.5%	x	u
CC(/C=C1\SC(=S)N(NC(=O)c2ccncc2)C1=O)=C\c1ccccc1	10µM*	-13.1%	5.4	u
COc1ccccc1NC(=O)CSc1nnc(NC(=O)C2CC2)s1	x	x	2.6	x
Cc1ccc(C(C[N+](=O)[O-])c2c(C)[nH]n(-c3ccccc3)c2=O)cc1 (configuration not stated)	u	1.4%	-32.3*	-3.4%
CC(C)c1ccc(C2CC(=O)N3CN(Cc4ccco4)CSC3=C2C#N)cc1 (configuration not stated)	22.4µM*	u	-9.8	-24.4%
COc1ccc2nc(N3C(=O)CNC3=S)sc2c1	x	5.4%	2.9	-19.1%
Clc1ccc(-c2csc(N/N=C/c3ccco3)n2)cc1	14.1µM*	-4.1%	-1.4	12.6µM*[quencher]
Cc1cc(C(=O)NCc2ccccc2)c2c(C)nn(-c3cccc(F)c3)c2n1	-2.9%	u	x	u
CCCCc1c(C)nc2c(-c3ccc(OC)cc3)c(C)[nH]n2c1=O	-15.8%	3.7%	x	-13.0%
COc1ccc2nc3cc(Cl)ccc3c(Nc3cc(C(C)C)c(O)cc3C)c2c1	5.01µM*	u	-24.5	7.08µM*[quencher]
CC1=CC(=O)C(C(C)C)=C/C1=N/OS(=O)(=O)c1ccccc1	14.1µM*	u	-73.1*	u
O=c1c(N2CCc3ccccc3C2)csc2ccc(Br)cc12	u	2.3%	x	-6.6%
Cc1ccc(C)c(C(=O)CSc2nc(-c3ccccc3)nc3c2CCCC3)c1	-10.9%	-1.6%	x	-14.2%
CC(=O)c1ccc(NC(=O)CSc2nc(C3CCCC3)nc3c2c(=O)n(C)c(=O)n3C)cc1	-5.6%	-0.6%	x	-19.6%
